Screening results from PubChem BioAssay.
M1 PAM parental = nonselective calcium activators in parental CHO-K1 cells, primary screen, counter-screen for M1 PAM project, cell-based, Fluo-8 calcium fluorescence, full deck, 1536-well; 360,000 tested, 0.02% active; activation, % at 3 µM; ATP EC20; 0% at ATP EC20, 100% at ATP max; AID 602247, 2012;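 active = activation above the run cutoff, the mean activation of all test compounds plus 3 SD, cut at about 40% in these data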;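 note: peak over basal fluorescence ratio in a 140 s read after ATP addition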
CHRM4 agonist = human M4 muscarinic receptor agonists, primary screen, CHO-K1 cells, Fluo-8 calcium fluorescence; Muscarinic acetylcholine receptor M4 (Homo sapiens), P08173; 360,000 tested, 0.14% active; activation, % at 3 µM; CHO-K1 hM4/Gqi5; vehicle 0%, full acetylcholine response 100%;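 active = activation above the run mean over all test wells plus 3 SD, cut at about 32% in these data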;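 note: peak over basal fluorescence ratio per well then scaled between controls; 0% = DMSO wells and 100% = acetylcholine at EC100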
Target sequence (P08173 whole entry, looked up): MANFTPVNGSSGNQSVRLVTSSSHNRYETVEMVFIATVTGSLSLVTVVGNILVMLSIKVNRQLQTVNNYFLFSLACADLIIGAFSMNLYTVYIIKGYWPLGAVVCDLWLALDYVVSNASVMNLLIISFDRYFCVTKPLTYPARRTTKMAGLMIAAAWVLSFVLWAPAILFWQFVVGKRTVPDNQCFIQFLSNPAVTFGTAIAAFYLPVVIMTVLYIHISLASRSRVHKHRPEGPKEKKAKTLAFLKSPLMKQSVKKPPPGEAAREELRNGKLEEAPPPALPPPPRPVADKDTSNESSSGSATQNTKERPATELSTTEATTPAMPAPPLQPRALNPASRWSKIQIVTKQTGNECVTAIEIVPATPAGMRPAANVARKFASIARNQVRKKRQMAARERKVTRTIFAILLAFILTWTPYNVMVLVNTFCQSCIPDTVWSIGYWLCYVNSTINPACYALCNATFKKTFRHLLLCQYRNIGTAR
CHO-K1 Ca antag = M1 antagonist counterscreen hit in parental CHO-K1 cells. ATP-induced calcium, Fluo-8 fluorescence. inhibition, % at 3 µM. 360,000 tested, 0.6% active. AID 602250;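 active = inhibition above a per-plate cutoff, the plate's mean sample inhibition plus 3 SD, cut at about 24% in these data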;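 note: 0% = DMSO plus EC80 ATP and 100% = DMSO alone without ATP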
M4 antag = human M4 muscarinic receptor antagonists, primary screen, CHO cells, Fluo-8 calcium fluorescence | 360,000 tested, 0.73% active | CHO-hM4 cells, ACh EC80 | inhibition, % at 3 µM;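 active = inhibition above its plate's cutoff, the mean inhibition of sample wells plus 3 SD, cut at about 27% in these data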;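 note: 0% = acetylcholine EC80 with DMSO and 100% = DMSO without agonist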
M1 ag parental = counter-screen for M1 agonists: effect in parental CHO-K1 cells | Fluo-8 calcium fluorescence; scaled to maximal ATP response, vehicle zero | activation, % at 3 µM | 360,000 tested, 0.48% active; in the data active = activation above about 15%;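 note: untransfected CHO-K1 host cells lacking M1 receptor as counterscreen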
M4 PAM = human M4 muscarinic receptor positive allosteric modulators, primary screen, CHO-K1 cells, Fluo-8 calcium fluorescence; activation, % at 3 µM; CHO-K1 hM4/Gqi5, ACh EC20; 0% = ACh EC20, 100% = maximal ACh; 360,000 tested, 0.4% active; Muscarinic acetylcholine receptor M4 (Homo sapiens), P08173;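 active = activation above its plate's cutoff, the mean activation of sample wells plus 3 SD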
* marks the source's active call; other numbers are inactive results. Rows were chosen to be rich in hits. Some 2% of all compounds tested hit in one or more screens of this group.

SMILES	M1 PAM parental	CHRM4 agonist	CHO-K1 Ca antag	M4 antag	M1 ag parental	M4 PAM
O=S(=O)(NC1CN2CCC1CC2)c1ccc(Cl)cc1 (stereo not drawn)	-11	1	-8	1	1	0
CC1(C)C[C@H]2C=C(C=O)[C@]3(C=O)C[C@]3(C)[C@H]2C1	-3	3	5	35*	1	-13
COC(=O)C1=C(c2ccc(F)cc2OCc2ccccc2)C[C@@H]2CC[C@H]1N2C(=O)N1CCC(C)CC1	3	1	5	38*	-1	-16
O=C(Nc1ccc(C(F)(F)F)cc1)OC1CN2CCC1CC2 (stereo not drawn)	-7	4	0	-5	1	-20
CC(C)(O)/C=C/C(=O)C(C)(O)C1C(O)CC2(C)C3CC=C4C(C=C(O)C(=O)C4(C)C)C3(C)C(=O)CC12C (stereo not drawn)	20	1	-16	-22	1	14
COc1ccc(-n2c(-c3ccccc3Br)nc3ccccc3c2=O)cc1	10	3	-13	5	0	-13
CCCCCCn1c(O)c(C=NCCN2CCCCC2)c(=O)[nH]c1=O	21	1	-3	6	0	-4
Cc1ccsc1C(=O)C1CCCN(Cc2cn(C)nc2C)C1 (stereo not drawn)	-5	1	-4	-3	1	-5
OC(c1cccc(Cl)c1)(c1cccc(Cl)c1)C1CN2CCC1CC2 (stereo not drawn)	8	22	4	94*	6	-23
CN(C)CCSC1c2ccccc2CSc2ccccc21 (stereo not drawn)	9	5	-2	98*	3	-17
CC(C)NC(=O)Cn1cc(C(=O)c2ccccc2F)c2ccccc21	-4	1	9	1	0	27*
Cc1nc2ncnn2c(C)c1CCC(=O)N1CCC2(CC1)OCCO2	8	1	4	4	0	17
Cc1cc(OCC(=O)N2CCC(C(=O)O)(c3ccccc3)CC2)c2c(C)c(C)c(=O)oc2c1	9	0	-6	76*	0	-16
O=C(c1cc(=O)[nH]c2ccc(Br)cc12)N1CCC2(CC1)OCCO2	-6	3	26*	5	0	6
CCCCC(=O)N/N=C/c1c(O)n(CCc2ccc(OC)c(OC)c2)c(=O)[nH]c1=O	-9	1	5	-4	4	1
CCCNC1=C(C)C(=O)C2=C(C1=O)C(COC(N)=O)[C@]1(OC)C3NC3CN21 (stereo partly drawn)	7	1	-5	2	1	0
COc1cc(Br)cc(CN2CCN(C)CC2)c1O	2	1	-5	41*	0	-14
COC[C@H]1OC(=O)c2coc3c2[C@@]1(C)C1=C(C3=O)[C@@H]2CCC(=O)[C@@]2(C)C[C@H]1OC(C)=O	26	0	-13	-11	3	5
O=C1C2CCCN2C(c2cccnc2)N1c1ccc(Cl)cc1 (stereo not drawn)	7	1	-11	1	0	30*
CN(Cc1cccc(-c2ccncc2)c1)C(=O)Oc1ccccc1Cc1ccccc1	-8	17	24*	37*	12	-15
COC(=O)C1=C(c2ccc(F)cc2OCc2ccccc2)C[C@@H]2CC[C@H]1N2C(=O)N1CCCCC1	9	0	-7	4	-1	0
O=C(Nc1cccc(C(F)(F)F)c1)OC1CN2CCC1CC2 (stereo not drawn)	-7	3	4	43*	2	-16
O=C1NCN(c2ccccc2)C12CCNCC2	17	1	-20	-5	1	10
C[C@]12CC[C@H](OC(=O)CCC(=O)O)CC1=CCC1C2CC[C@@]2(C)C1CC[C@@H]2OC(=O)CCC(=O)O (stereo partly drawn)	15	1	-7	-10	1	13
C[N+]12CCC(CC1)C(C(O)(c1ccccc1)c1cccs1)C2 (stereo not drawn)	25	1	-13	94*	2	-33
SMILES	M1 PAM parental	CHRM4 agonist	CHO-K1 Ca antag	M4 antag	M1 ag parental	M4 PAM
O=C(NCCN1CCC2(CC1)C(=O)NCN2c1cccc(F)c1)c1ccc2ccccc2c1	-19	107*	93*	101*	41*	-18
COc1cccc(-n2c(C)nc3ccccc3c2=O)c1	-4	0	4	-7	1	27*
CCCCCCn1c(O)c(C=NCCN2CCOCC2)c(=O)[nH]c1=O	10	0	7	2	17*	-5
COc1ccc(Br)cc1CN1CCN(CCO)CC1	12	1	-14	5	0	8
CCN(CC)CCCOC(=O)C(OC)(c1ccccc1)c1ccccc1	3	1	-6	53*	0	-20
c1ccc(C(c2ccccc2)c2ccncc2)cc1	19	5	-10	42*	1	-16
N#Cc1ccccc1Cn1cc(C(=O)c2ccccc2F)c2ccccc21	6	0	-7	3	1	25
CC(=O)OC(C)(C)/C=C/C(=O)[C@](C)(O)C1[C@H](O)C[C@@]2(C)C3CC=C4C(C[C@H](O)C(=O)C4(C)C)[C@]3(C)C(=O)C[C@]12C (stereo partly drawn)	-7	1	1	-14	-1	24*
CCCCc1nc2ccccc2c(=O)n1-c1ccc(Cl)cc1[N+](=O)[O-]	9	-1	-11	13	0	-3
COC(=O)C1=C(c2ccc(S(C)(=O)=O)cc2)C[C@@H]2CC[C@H]1N2C(=O)NCCS(C)=O (stereo partly drawn)	15	0	-16	-9	1	9
CCC[N+]12CCC(CC1)C(C(O)(c1ccccc1)c1ccccc1)C2 (stereo not drawn)	4	0	-7	10	0	-54
CCc1cc(=O)oc2cc(C)cc(OCC(=O)N3CCC(C(=O)O)(c4ccccc4)CC3)c12	17	1	-1	-13	1	6
COC(=O)C1=C(c2ccc(F)cc2F)C[C@@H]2CC[C@H]1N2C	-3	1	-25	29*	1	-18
O=C(Nc1ccncc1)c1cccn(Cc2ccccc2)c1=O	-12	8	11	2	32*	-8
OCc1cnc[nH]1	-7	0	36*	-11	0	-2
CC/C(=N\N1CCN(C)CC1)c1c(O)[nH]c(=O)[nH]c1=O	10	1	2	1	1	3
Cc1nc2cc(-c3ccccc3)nn2c(C)c1CCC(=O)N1CCC2(CC1)OCCO2	-7	0	24*	-1	0	6
